Several values for one entry are separate records, joined by “and”; a condition that tells them apart may be missing. Equal values may be shown once. The campaign covered roughly 16,000 compounds. About 5,700 (36%) were called active. Inconclusive results (about 24%) are left out. The call rests on the fitted dose curve; in most records, active means well fitted curve in the direction sought with a large enough effect; inconclusive means small, poorly fitted or top-dose-only effect, or effect the other way; inactive means no such curve, though single readings can be large or run the other way. This is one part of the list. A structure can be active in one record and inactive in another.
The compounds below were run against Cytochrome P450 1A2 (Homo sapiens) (UniProt P05177) (assay: Cytochrome panel assay with activity outcomes). Conditions: recombinant CYP, pro-luciferin dealkylation, luminescence, p450-cyp1a2; series mostly up to 57.1 µM; activity, negative = inhibition: at the top concentration.
Sequence of Cytochrome P450 1A2 (Homo sapiens) (P05177 whole entry, looked up): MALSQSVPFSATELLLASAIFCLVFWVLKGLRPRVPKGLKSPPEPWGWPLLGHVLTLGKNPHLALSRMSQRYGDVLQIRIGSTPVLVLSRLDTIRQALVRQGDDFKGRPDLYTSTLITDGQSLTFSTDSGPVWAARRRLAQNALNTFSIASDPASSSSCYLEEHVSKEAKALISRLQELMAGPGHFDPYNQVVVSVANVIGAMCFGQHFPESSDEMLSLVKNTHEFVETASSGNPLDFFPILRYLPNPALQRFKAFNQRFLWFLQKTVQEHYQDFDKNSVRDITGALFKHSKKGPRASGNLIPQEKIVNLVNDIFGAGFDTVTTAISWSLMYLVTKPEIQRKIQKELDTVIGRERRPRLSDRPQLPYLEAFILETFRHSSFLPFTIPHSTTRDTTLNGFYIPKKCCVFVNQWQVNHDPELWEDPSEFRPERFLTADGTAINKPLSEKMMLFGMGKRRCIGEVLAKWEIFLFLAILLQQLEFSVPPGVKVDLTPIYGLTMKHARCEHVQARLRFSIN
On the % scale 0 is the no-effect control and ±100 the full control effect.

activity, negative = inhibition, inactive:
Cc1cc(NC(=O)C2=C(O)c3ccccc3S(=O)(=O)N2C)no1 -6.66% [at 25.6 µM]
O=S1(=O)[C@H]([C@H]2CC3c4ccccc4C2c2ccccc23)[C@@H](N2CCCCC2)[C@@H]1c1ccccc1 1.63% [at 2.29 µM]
O=C(c1ccco1)N1CCC2(CCN(Cc3nccs3)CC2)CC1 -5.61%
COc1cc(-c2[o+]c3cc(O)cc(O)c3cc2O)cc(O)c1O -19.9% [at 2.29 µM]
Cc1ccc(S(=O)(=O)N(CC(=O)N2CCN(c3ccc(F)cc3)CC2)C2CCCCC2)cc1 0.812%
CCC(C(=O)N1CCOCC1)n1c(C(=O)OC)cc2occc21 (configuration not stated) -2.3%
COC(=O)C/C=C\[C@@H](C)[C@@H](/C=N\O[C@@H](C)c1cn([C@H]2COC[C@H]2O)nn1)OC 9.97% [at 11.4 µM]
CO[C@@H]1COC(=O)[C@H](CCSC)NC(=O)C/C=C\[C@@H](C)COC(=O)[C@@H]2CCCN2C(=O)C/C=C\[C@H]1C 7.24% [at 11.4 µM]
COc1cccc(C(=O)NNC2=CC(=O)CC(C)(C)C2)c1 1.45%
Cc1cnc(C(=O)OCC(=O)NC(C)C)cn1 -22.1%
Cc1cc(N)c2ccccc2[n+]1CCCCCCCCCC[n+]1c(C)cc(N)c2ccccc21 -8.27%
COc1ccccc1CN1CCCC2(CCN(C(=O)c3csnn3)CC2)C1 -22.1%
O=P(O)(COc1ccccc1)COc1ccccc1 -1.64%
O=C(NCc1n[nH]c(=S)n1-c1ccccc1)c1ccc(S(=O)(=O)N2CCOCC2)cc1 -2.11%
O=S(=O)(c1ccccc1)N1N=C(c2cccs2)CC1c1ccc(Br)cc1 (configuration not stated) -18.4%
CN1CCN(C2CC(=O)N(Cc3ccc(N4CCCC4=O)cc3)C2=O)CC1 (configuration not stated) 8.84%
Cc1ccc(N(C(C)C(=O)Nc2cc(Cl)ccc2Oc2ccccc2)S(C)(=O)=O)cc1 (configuration not stated) -16.4%
Nc1nc(-c2cccs2)cs1 -30.1% [at 2.29 µM]
O=C1C2[C@@H](c3ccccc3)N[C@@H](c3ccccc3)C1[C@H](c1ccccc1)N[C@H]2c1ccccc1 -18.6% [at 11.4 µM]
N#Cc1cccc(NC(=O)N2CCC3(CC2)CCN(C(=O)c2cccc(F)c2)CC3)c1 -1.29%
CC(C)C(NC(=O)C1CCCCC1)C(=O)NCc1ccccn1 (configuration not stated) -3.6%
CN1CCN(CCC=C2c3ccccc3Sc3ccc(S(=O)(=O)N(C)C)cc32)CC1 -7.27%
O=C(c1csnn1)N1CCC2(CCCN(Cc3ccccc3)C2)CC1 -7.35%
COc1ccc(/C=C(/NC(C)=O)C(=O)O)cc1 -26.8%
CC(C)CN1CC2(CCN(C(=O)c3cccc(F)c3)CC2)C1 3.33%
C[C@@H](CSC(=N)N)C(N)=O -6.57% [at 2.29 µM]
Fc1ccc(-c2[nH]ncc2-c2nnnn2-c2ccccc2)c(F)c1 -19%
COc1cccc(NC(=O)Cc2c(C(=O)O)[nH]c3ccccc23)c1 6.45%
COc1ccc(C(=O)NNC(=S)NC(=O)c2ccco2)cc1 -16.2%
CC(C)=NOCc1cccc(-c2cc(-c3ccccc3)no2)c1 1.37% [at 11.4 µM]
COc1cc(C(=O)N2CCC(NC(=O)C(Cc3ccc(C(C)C)cc3)NC(C)=O)CC2)cc(OC)c1OC (configuration not stated) -25.5%
O=C(NCc1ccccc1)c1ccc2c(c1)C(=O)N(CC1CCCO1)C2=O (configuration not stated) -10.7%
CCSc1nc2c(c(=O)[nH]1)C(c1ccccn1)C1=C(CC(C)(C)CC1=O)N2 (configuration not stated) -27.4%
Cc1ccc(C(=O)NC2CCCCCC2)cc1N1CCCC1=O -22.9%
Cc1cc(=O)oc(C)c1C(=O)NCc1ccccc1 -3.38%
CO/N=C\[C@@H](NS(=O)(=O)c1ccc(C)cc1)[C@H](C)/C=C\CC(=O)OC -9.25% [at 11.4 µM]
CCN1C(=O)c2cccc3c(NC(=O)c4cccc(N5C(=O)CCC5=O)c4)ccc1c23 -15.9%
CCC(C)NC(=O)NC(=O)N(C1CCCCC1)S(C)(=O)=O (configuration not stated) 6.61%
CC12CC[C@@H]3c4ccc(OP(=O)(O)O)cc4CCC3C1CCC2=O (some centres not stated) -13.4% [at 2.29 µM]
Cc1ccc(S(=O)(=O)/C(C#N)=C/c2c(N3CC(C)OC(C)C3)nc3ccccn3c2=O)cc1 (configuration not stated) -4.89%
Cn1c(=O)[nH]c(=O)c2c1nc(NCCCO)n2CCCc1ccccc1 -26.4%
Fc1cccc(NC(=S)NCCCN2CCOCC2)c1 -12.7%
CC[N+](CC)(CC)CCOc1cccc(OCC[N+](CC)(CC)CC)c1OCC[N+](CC)(CC)CC 10.9%
CO[C@@H]1COC(=O)C/C=C\[C@@H](C)COC(=O)[C@H](COCc2ccccc2)NC(=O)C/C=C\[C@H]1C -7.1% [at 11.4 µM]
Cc1cc(C(=O)C(=O)NC(C)C)c(C)n1-c1ccc([N+](=O)[O-])cc1 -16.5%
CNCCNS(=O)(=O)c1cccc2cnccc12 -3.93%
CCCCNC(=O)NC1C(NC(=O)NCCCC)N(C)C(=O)N1C (configuration not stated) 5.97%
C[C@@H]1/C=C\CC(=O)OC[C@H](C)C(=O)N[C@@H](Cc2ccccc2)C(=O)OC1 -0.511% [at 11.4 µM]
CC(C)CO/N=C1/C[C@@H](O)[C@@H](O)[C@@H]2[C@@H]3C(=O)N(Cc4ccc5c(c4)OCO5)C(=O)[C@H]3CC[C@H]12 2.96% [at 11.4 µM]
O=C1C2=CC[C@@H]3C(=O)N(c4ccc(F)cc4F)C(=O)[C@H]3[C@H]2[C@H](O)[C@H]2O[C@H]12 -3.38% [at 11.4 µM]

AC50, inactive:
NC(N)=NC[C@@H]1COC2(CCCCC2)O1

AC50, active:
CCOC(=O)c1c(C)[nH]c(C(=O)OCC(=O)NC2CCS(=O)(=O)C2)c1C (configuration not stated) 12.6 µM
COC(=O)N1CCC2(CCCN(c3ccc(-c4ccccc4)cc3)C2)CC1 20 µM
C=CCN(CC=C)C(=S)NC(=O)c1ccc(OC)c(Br)c1 0.562 µM
Brc1ccc(C2=Nn3c(nnc3-c3cccnc3)SC2)s1 5.01 µM
O=c1cnc2cnc(N3CCOCC3)nc2n1C[C@H]1CCCO1 10 µM
COc1ccc(/C=N/NC(=O)CCCOc2ccc(Cl)cc2Cl)cc1[N+](=O)[O-] 1.26 µM
FC(F)(F)c1ccc(N2CCN(c3cc(-c4ccccc4)nc4ncnn34)CC2)nc1 10 µM
CCn1c(C)cc(/C=C2\NC(=O)N(Cc3ccc(Cl)cc3)C2=O)c1C 0.355 µM
CC(C)CCn1c(Oc2ccccc2Cl)nc2c1c(=O)n(C)c(=O)n2C 14.1 µM
CN1CCN(C2=Cc3ccccc3Oc3ccc(Cl)cc32)CC1 20 µM
Cn1cc([N+](=O)[O-])c(C(=O)Nc2cc(Oc3cccnc3)cc([N+](=O)[O-])c2)n1 11.2 µM
N#Cc1c(-n2ccnc2)cccc1-n1ccnc1 2.51 µM
CN(C)C(=O)c1ccc(-c2ccc3ncnc(NCc4ccccc4)c3c2)cc1 15.8 µM
[O-][n+]1c(CN2CCCCC2)nc2cccc3c2c1-c1ccccc1-3 1.58 µM
COc1ccc(NC(=O)C(F)(F)F)cc1OC 12.6 µM
Nc1ccc(-c2sc(N)nc2-c2ccccc2)cc1 8.91 µM
CN(C)S(=O)(=O)Oc1cccc(C(=O)Nc2ccccc2Cl)c1 2 µM
Nc1nc(-c2cccs2)cs1 7.08 µM
COc1cccc(/C=N/n2c(=S)n(C)c3cc(C)c(C)cc32)c1OC 2.24 µM
O=C(c1cccc(F)c1)N1CCC2(CC1)CCN(c1ccccc1)CC2 15.8 µM
Clc1ccccc1-c1nc(N/N=C/c2cccnc2)c2ccccc2n1 0.141 µM
COc1ccc(-n2c(=O)c(-c3cccs3)nc3cnc(OC)nc32)cc1 5.01 µM
O=C(NCC1CCCO1)c1cc(-c2ccc(Cl)cc2Cl)on1 (configuration not stated) 2.51 µM
COc1ccc(/C=C/C(=O)Nc2cc(C(F)(F)F)ccc2Cl)cc1 0.447 µM
Cn1c(N)c(C(=O)CSc2ccc3c(c2)OCCO3)c(=O)n(C)c1=O 15.8 µM
COc1ccc(-c2nc3ccccc3c(=O)n2N)cc1 25.1 µM
O=c1onc2cnc3ccccc3n12 2.51 µM
COCCn1c(=O)c(-c2ccccc2)nc2cncnc21 0.794 µM
CCN1CCN(C(=S)c2ccc(Br)cc2)CC1 15.8 µM
Cc1ccccc1-c1cncnc1NCc1cccs1 3.16 µM
Cc1ccccc1NC(=O)C(C)c1cccc(C(=O)c2ccccc2)c1 (configuration not stated) 11.2 µM
N#Cc1c(-c2cccs2)nc(SCC(=O)c2cccs2)[nH]c1=O 8.91 µM
CCOC(=O)N1CCN(c2nc(-c3ccco3)cc(C(F)(F)F)n2)CC1 0.501 µM
CCNc1ncc2ncc(=O)n(Cc3cccs3)c2n1 2 µM
COc1ccc(S(=O)(=O)N2CCCN(CC(=O)Nc3ccc(OC)c(Cl)c3)CC2)cc1 1.41 µM
Cc1cc(C)n(-c2nnc(C)n2/N=C/c2ccccc2OCc2ccccc2Cl)n1 2 µM
CC(C)=CC(=O)OCC(=O)Nc1ncc(Cl)c(C)c1Cl 25.1 µM
NCCNC(=O)c1ccc(Cl)cc1 12.6 µM and 10 µM
CCn1c(SCC(=O)Nc2sc3c(c2C(N)=O)CCC(C)C3)nnc1-c1ccco1 (configuration not stated) 12.6 µM
FC(F)(F)c1cccc(-c2nc3nc(Cl)c(Cl)nc3[nH]2)c1 0.398 µM
C(=N\n1cnnc1)/c1cccn1-c1ccccc1 8.91 µM
COC(=O)[C@@H]1C[C@H]1[C@@H](NC(=O)c1ccccc1)c1ccccc1 5.01 µM
COc1ccccc1NC(=O)CN1CCN(c2ccccc2F)CC1 25.1 µM
CCNc1ncc2nc(-c3ccc(Cl)cc3)c(=O)n(C)c2n1 0.398 µM
CS(=O)(=O)Nc1cccc(-c2cncnc2NCc2cccnc2)c1 15.8 µM
CSc1nc2nc3c(c(=O)n2[nH]1)CN(Cc1ccccc1)CC3 3.16 µM

Reference: PubChem BioAssay AID1851 (National Center for Advancing Translational Sciences (NCATS), 2009)
